# Data taken from the supplement of paper PMC11006884.
# The full data set covers some 6,500 targets. This sample favours those with a hit. About 2% of all pairs of compound and target were hits.
# Compound: COC(=O)C#Cc1ccccc1 [methyl 3-phenylpropiolate]
# Experiment: log2 ratio of iodoacetamide-alkyne labeling of the cysteine site, DMSO over compound (competition); higher = stronger covalent engagement of the cysteine by the compound, active = 1 or more
# Settings: 500 µM; treatment time 1 h; system: HEK293T cell lysate
# Outline: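 The log2 competition ratio per cysteine is defined as mean reporter intensity in control channels over mean reporter intensity in compound channels. Lysate from HEK293T cells (2 mg/mL) received electrophile (500 µM) or vehicle for 1 h at ambient temperature, followed by iodoacetamide alkyne for 1 h. Samples were clicked to sCIP-TMT reagents, pooled, trypsin-digested overnight at 37 °C, streptavidin-enriched, acid-eluted and run on Orbitrap Eclipse LC-MS/MS with FAIMS, with quantification in FragPipe. Three replicates with duplicate channels were used, and any cysteine quantified in only one replicate was excluded.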
# UniProt Q99832, sequence (Q99832 whole entry, looked up): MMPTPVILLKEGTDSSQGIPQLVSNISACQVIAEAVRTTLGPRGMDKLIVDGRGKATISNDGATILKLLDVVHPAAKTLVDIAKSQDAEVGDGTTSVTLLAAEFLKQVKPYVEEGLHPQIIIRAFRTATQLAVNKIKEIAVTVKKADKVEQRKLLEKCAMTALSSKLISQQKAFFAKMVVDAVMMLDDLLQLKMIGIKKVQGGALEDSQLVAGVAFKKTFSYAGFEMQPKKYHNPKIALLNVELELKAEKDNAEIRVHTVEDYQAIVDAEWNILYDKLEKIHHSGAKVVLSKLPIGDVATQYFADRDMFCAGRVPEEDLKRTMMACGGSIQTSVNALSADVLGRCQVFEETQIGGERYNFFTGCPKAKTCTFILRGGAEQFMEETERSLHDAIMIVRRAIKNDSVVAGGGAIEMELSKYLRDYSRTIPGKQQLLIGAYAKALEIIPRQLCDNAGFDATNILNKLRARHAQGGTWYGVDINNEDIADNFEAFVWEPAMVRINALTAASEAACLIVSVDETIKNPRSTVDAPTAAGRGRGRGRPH
# UniProt Q8N201, sequence (Q8N201 whole entry, looked up): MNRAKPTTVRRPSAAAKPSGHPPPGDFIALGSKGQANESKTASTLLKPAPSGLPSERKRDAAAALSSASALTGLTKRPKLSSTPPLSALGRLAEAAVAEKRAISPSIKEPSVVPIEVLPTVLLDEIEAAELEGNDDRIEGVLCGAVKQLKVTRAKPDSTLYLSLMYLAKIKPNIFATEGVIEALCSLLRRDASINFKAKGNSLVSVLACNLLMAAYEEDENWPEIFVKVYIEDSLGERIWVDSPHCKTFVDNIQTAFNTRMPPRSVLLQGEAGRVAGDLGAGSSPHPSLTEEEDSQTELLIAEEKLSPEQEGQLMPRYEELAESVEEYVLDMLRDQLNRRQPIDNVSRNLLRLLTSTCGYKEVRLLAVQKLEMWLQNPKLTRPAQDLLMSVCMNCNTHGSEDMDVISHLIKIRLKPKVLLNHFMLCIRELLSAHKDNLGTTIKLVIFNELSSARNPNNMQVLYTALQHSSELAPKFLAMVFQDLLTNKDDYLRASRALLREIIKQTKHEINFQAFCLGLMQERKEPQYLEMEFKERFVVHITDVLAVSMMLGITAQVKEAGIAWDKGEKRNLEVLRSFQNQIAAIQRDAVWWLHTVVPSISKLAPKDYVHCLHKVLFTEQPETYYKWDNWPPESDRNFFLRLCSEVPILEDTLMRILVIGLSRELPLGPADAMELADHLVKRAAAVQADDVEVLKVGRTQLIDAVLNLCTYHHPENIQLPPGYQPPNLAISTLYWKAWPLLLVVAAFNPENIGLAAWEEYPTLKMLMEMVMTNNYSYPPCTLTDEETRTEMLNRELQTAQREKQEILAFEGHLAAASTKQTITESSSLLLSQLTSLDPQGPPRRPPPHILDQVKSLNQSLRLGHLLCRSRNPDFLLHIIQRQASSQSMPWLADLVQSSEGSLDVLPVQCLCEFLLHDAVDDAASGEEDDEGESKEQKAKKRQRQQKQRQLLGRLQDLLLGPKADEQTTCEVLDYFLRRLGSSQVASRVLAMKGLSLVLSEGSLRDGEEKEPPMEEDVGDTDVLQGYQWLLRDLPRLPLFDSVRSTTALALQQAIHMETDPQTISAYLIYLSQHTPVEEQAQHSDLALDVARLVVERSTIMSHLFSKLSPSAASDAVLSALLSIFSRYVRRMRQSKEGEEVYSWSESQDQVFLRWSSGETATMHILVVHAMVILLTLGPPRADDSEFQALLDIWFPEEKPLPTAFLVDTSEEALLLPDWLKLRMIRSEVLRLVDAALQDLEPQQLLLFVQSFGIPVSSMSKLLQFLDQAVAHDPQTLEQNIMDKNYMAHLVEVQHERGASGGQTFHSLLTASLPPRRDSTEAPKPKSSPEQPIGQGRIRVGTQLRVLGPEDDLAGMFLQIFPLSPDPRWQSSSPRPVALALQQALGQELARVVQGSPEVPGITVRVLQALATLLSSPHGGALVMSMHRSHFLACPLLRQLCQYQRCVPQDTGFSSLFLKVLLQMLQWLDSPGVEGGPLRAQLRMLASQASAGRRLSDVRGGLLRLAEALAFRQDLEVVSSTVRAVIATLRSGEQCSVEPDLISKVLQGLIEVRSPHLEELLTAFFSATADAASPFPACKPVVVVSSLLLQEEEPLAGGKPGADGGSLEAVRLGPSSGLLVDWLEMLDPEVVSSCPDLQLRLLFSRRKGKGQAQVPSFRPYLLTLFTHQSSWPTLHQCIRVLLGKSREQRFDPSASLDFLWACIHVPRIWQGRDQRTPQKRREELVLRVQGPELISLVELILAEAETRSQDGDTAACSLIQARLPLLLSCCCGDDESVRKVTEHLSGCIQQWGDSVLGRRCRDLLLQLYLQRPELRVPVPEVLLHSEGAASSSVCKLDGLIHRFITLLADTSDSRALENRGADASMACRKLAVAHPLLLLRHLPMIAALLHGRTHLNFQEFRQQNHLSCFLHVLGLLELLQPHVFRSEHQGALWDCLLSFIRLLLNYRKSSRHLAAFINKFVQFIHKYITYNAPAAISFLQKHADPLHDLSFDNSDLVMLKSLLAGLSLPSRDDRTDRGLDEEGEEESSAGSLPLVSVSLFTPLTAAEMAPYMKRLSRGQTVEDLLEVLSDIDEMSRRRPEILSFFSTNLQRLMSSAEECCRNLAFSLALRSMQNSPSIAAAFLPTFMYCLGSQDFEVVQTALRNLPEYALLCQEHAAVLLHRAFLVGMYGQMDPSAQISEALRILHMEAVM
# UniProt Q93052, sequence (Q93052 whole entry, looked up): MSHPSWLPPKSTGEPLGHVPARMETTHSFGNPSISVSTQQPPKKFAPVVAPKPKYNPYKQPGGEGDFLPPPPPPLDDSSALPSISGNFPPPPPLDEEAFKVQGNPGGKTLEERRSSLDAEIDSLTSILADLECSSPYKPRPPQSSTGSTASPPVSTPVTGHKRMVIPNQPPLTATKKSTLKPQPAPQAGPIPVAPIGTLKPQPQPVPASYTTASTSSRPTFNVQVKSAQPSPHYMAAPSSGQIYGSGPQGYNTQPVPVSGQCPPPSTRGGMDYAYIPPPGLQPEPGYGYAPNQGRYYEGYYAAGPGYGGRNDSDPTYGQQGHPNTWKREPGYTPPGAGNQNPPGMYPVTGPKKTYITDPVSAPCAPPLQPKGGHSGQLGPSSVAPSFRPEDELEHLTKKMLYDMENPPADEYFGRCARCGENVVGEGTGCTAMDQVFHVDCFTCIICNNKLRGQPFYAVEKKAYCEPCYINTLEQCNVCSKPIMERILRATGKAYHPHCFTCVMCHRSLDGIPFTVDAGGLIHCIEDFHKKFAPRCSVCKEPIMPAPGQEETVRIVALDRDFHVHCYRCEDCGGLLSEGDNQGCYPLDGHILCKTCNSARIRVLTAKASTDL
# UniProt Q96T76, sequence (Q96T76 whole entry, looked up): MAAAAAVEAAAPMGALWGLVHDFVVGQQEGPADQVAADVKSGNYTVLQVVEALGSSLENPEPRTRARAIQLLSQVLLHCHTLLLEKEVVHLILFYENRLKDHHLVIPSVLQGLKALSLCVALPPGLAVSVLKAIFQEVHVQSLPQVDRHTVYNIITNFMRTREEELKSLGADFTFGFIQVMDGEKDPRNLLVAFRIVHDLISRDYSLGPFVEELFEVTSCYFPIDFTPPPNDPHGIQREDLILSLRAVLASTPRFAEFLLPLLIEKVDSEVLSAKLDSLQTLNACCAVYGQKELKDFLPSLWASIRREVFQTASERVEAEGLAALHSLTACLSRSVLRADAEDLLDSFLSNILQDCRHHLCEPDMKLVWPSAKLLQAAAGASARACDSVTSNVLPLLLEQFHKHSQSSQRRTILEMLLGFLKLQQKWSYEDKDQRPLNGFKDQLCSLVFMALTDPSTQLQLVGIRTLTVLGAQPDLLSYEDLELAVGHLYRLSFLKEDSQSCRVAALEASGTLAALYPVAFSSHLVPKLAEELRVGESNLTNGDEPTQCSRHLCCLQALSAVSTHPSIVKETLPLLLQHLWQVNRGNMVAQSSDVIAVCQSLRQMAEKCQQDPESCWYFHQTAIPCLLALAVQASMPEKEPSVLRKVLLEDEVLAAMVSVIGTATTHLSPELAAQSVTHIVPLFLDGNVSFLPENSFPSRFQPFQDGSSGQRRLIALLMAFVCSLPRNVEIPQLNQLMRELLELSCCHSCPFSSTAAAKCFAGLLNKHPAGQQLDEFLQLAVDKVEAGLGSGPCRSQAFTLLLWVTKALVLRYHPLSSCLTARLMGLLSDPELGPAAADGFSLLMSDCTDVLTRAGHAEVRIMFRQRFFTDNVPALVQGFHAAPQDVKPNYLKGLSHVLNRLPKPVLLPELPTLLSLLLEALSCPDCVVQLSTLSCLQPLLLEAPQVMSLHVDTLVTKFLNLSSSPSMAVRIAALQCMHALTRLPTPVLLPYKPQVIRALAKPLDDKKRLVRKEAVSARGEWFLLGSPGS
# UniProt Q92769, sequence (Q92769 whole entry): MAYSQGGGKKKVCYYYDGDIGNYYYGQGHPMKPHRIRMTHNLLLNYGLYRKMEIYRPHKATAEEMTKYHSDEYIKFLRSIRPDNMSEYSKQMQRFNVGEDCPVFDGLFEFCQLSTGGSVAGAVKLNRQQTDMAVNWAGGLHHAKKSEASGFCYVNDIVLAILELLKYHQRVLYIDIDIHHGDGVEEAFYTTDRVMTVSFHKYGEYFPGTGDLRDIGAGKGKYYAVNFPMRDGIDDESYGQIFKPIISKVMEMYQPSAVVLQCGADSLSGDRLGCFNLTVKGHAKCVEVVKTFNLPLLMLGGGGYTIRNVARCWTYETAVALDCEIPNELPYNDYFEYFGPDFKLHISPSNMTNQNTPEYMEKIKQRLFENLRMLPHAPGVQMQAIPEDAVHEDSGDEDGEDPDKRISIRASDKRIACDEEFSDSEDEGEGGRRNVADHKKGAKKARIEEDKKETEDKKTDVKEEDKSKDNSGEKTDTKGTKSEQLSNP
row,Target,log2 ratio of iodoacetamide-alkyne labeling
1,LPCAT1 C216 (UniProt Q8NF37),0.211 (inactive)
2,MYBBP1A C1031 (UniProt Q9BQG0),0.225 (inactive)
3,UniProt Q7Z4H7_C885,0.286 (inactive)
4,INTS1 C1701 (UniProt Q8N201),-0.0332 (inactive)
5,ATPAF1 C321 (UniProt Q5TC12),0.464 (inactive)
6,PNPLA6 C409 (UniProt Q8IY17),0.4 (inactive)
7,MED12 C83 (UniProt Q93074),0.457 (inactive)
8,HDHD3 C243 (UniProt Q9BSH5),0.16 (inactive)
9,TMEM192 C266 (UniProt Q8IY95),0.418 (inactive)
10,EDC3 C137 (UniProt Q96F86),1.09 (active)
11,LUZP1 C969 (UniProt Q86V48),1.01 (active)
12,LPP C468 (UniProt Q93052),0.118 (inactive)
13,PYCR2 C262 (UniProt Q96C36),0.538 (inactive)
14,HEATR6 C360 (UniProt Q6AI08),0.657 (inactive)
15,CCT7 C29 (UniProt Q99832),1.51 (active)
16,USP28 C142 (UniProt Q96RU2),1.47 (active)
17,CEP128 C915 (UniProt Q6ZU80),0.335 (inactive)

row,Target,log2 ratio of iodoacetamide-alkyne labeling
1,PARG C963 (UniProt Q86W56),0.0715 (inactive)
2,TET2 C332 (UniProt Q6N021),0.594 (inactive)
3,THOC6 C314 (UniProt Q86W42),0.0566 (inactive)
4,MTHFD1L C778 (UniProt Q6UB35),1.1 (active)
5,SNF8 C72 (UniProt Q96H20),0.2 (inactive)
6,HSPH1 C650 (UniProt Q92598),0.025 (inactive)
7,UniProt Q9BPX6_C83,0.582 (inactive)
8,FTSJ3 C197 (UniProt Q8IY81),0.103 (inactive)
9,MMS19 C549 (UniProt Q96T76),1.36 (active)
10,HDAC2 C417 (UniProt Q92769),0.126 (inactive)
11,UniProt Q6PJG6_C228,1.06 (active)
12,AKT1S1 C61 (UniProt Q96B36),0.266 (inactive)
13,PRPF8 C435 (UniProt Q6P2Q9),1.24 (active)
14,ZFYVE16 C292 (UniProt Q7Z3T8),0.185 (inactive)
15,NGLY1 C197 (UniProt Q96IV0),0.0457 (inactive)
16,UniProt Q8IX01_C183,0.451 (inactive)
17,CWF19L1 C176 (UniProt Q69YN2),-0.136 (inactive)
